Source: PubChem BioAssay AID687001 (Broad Institute, 2013)
Entries with a potency or affinity are not part of this list. Calls of active or inactive are those of the source.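 How the source made its calls: active means signal-lowering compounds whose fitted half-maximal concentration is at or below twice the top tested dose in every run; inconclusive means runs disagree, flat 30 to 70% inhibition, or poor curve fit; inactive means the rest.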

molecular target: Protein S100-A4 (Homo sapiens) (UniProt P26447); assay: S100A4-myosin IIA binding inhibitor potency, dose response, biochemical, fluorescence polarization, cherry-picked hits (AID 687001); details: FP, S100A4/TAMRA-myosin IIA peptide binding; series mostly up to 11 µM
Sequence (P26447 whole entry, looked up): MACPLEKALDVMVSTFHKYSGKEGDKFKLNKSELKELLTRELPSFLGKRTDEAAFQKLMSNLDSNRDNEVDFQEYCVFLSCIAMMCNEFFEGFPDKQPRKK

outcome, inactive:
CNS(=O)(=O)c1ccc2c(c1)[nH]c(=S)n2C, Cc1cc(C(=O)Nc2ccncc2)c2ccccc2n1, C[C@@H]1CN([C@H](C)CO)S(=O)(=O)c2ccc(-c3cccnc3)cc2O[C@@H]1CN(C)C(=O)CC1CC1, O=C(CCN1CCCCC1)N[C@H]1CC[C@H](CCn2cc(-c3ccccc3)nn2)O[C@@H]1CO, CCCC(=O)Nc1ccc2c(c1)C(=O)N(C)C[C@H](OC)[C@H](C)CN(Cc1ccccc1)[C@@H](C)CO2, O=C(NCCNC(=O)c1cccc(O)c1)c1cccc(O)c1, CC(C)NC(=O)COc1coc(CN2CCN(c3ccccc3)CC2)cc1=O, COc1ccc(C(=O)O)cc1S(=O)(=O)Nc1ccccc1-c1ccccc1, Cc1cc2nnc(SCC(=O)NCC(c3ccccc3)N(C)C)n2c2ccccc12 (centres undefined), COc1ccc(CN(C)C[C@@H]2OCCCC[C@H](C)Oc3ccc(NS(=O)(=O)c4cn(C)cn4)cc3C(=O)N([C@@H](C)CO)C[C@H]2C)cc1, CC1NC2(C(=O)N(Cc3ccccc3)c3ccccc32)C2C(=O)N(c3ccccc3)C(=O)C12 (centres undefined), O=C(COC(=O)Cc1ccc(Cl)c(Cl)c1)Nc1ccc2[nH]c(=O)[nH]c2c1, COc1ccc(-c2sc3ccccc3c2-c2ccc(OCCN(C)C)cc2)cc1, COc1ccc2c(c1)CCC/C2=N\Nc1nc(C(=O)NN)cs1, CC1CCCCC12NC(=O)N(CC(=O)OCC(=O)Nc1ccc(F)cc1[N+](=O)[O-])C2=O (centres undefined), O=C(COC(=O)Cc1ccc(F)cc1)Nc1ccc2[nH]c(=O)[nH]c2c1, COCC(=O)N1CC2(CCN(Cc3ccccc3Cl)CC2)c2c([nH]c3cc(OC)ccc23)[C@H]1CO, CCN(CC)C(=O)Cn1ccc(NC(C)=O)nc1=O, CN(CC1CCCN(CCc2ccc(Cl)cc2)C1)C(=O)CC(F)(F)F (centres undefined), O=C1NC[C@H](c2ccccc2)OC(=O)[C@H](Cc2ccc(F)cc2)C/C=C\C[C@H]1CC(=O)N(CCO)Cc1ccccc1, Cc1sc2nc(SCC(=O)N3CCOCC3)[nH]c(=O)c2c1-c1ccccc1, C[C@H]1CCCCO[C@H](CN(C)C(=O)c2ccccc2)[C@@H](C)CN([C@@H](C)CO)C(=O)c2cc(NC(=O)NC3CCCCC3)ccc2O1, C[C@@H]1CN([C@H](C)CO)S(=O)(=O)c2ccc(C#C[C@@H](C)O)cc2O[C@@H]1CN(C)C(=O)C1CC1, C[C@@H]1CN([C@@H](C)CO)C(=O)c2cc(NC(=O)NC3CCCCC3)ccc2O[C@@H](C)CCCCO[C@@H]1CN(C)S(=O)(=O)c1cn(C)cn1, CC1CCN(C(=O)CSc2n[nH]c(-c3cccs3)n2)CC1, OC(CNC1CCCCCC1)COc1cccc2ccccc12 (centres undefined), COc1ccc(OC)c(S(=O)(=O)NCC(c2ccco2)N2CCc3ccccc32)c1 (centres undefined), CCOc1ccc(OCCC(=O)N(CC(=O)Nc2ccccc2C(F)(F)F)Cc2ccco2)cc1, C[C@@H]1CCCCO[C@H](CN(C)S(=O)(=O)c2ccc(Cl)cc2)[C@@H](C)CN([C@@H](C)CO)C(=O)c2cc(NS(=O)(=O)c3ccc(F)cc3)ccc2O1, CCOC1=C2[C@H](c3ccccc3)N(S(=O)(=O)c3ccc(C)cc3)C(C(C)(C)C)[C@H]2C(C#N)(C#N)C(C#N)(C#N)C1 (some centres undefined), COC(=O)c1ccc(NC(=O)C2CCCN2C(=O)Nc2cccc(C(C)=O)c2)cc1 (centres undefined), COCC(=O)N[C@H]1C=C[C@@H](CC(=O)OC)O[C@@H]1CO, COc1ccc(CNC(=O)CN(C(=O)CCC(=O)Nc2ccccn2)c2ccc(C)cc2)cc1, C[C@H]1CCCCO[C@H](CN(C)S(=O)(=O)c2ccc(F)cc2)[C@@H](C)CN([C@@H](C)CO)C(=O)c2cc(NS(=O)(=O)c3ccccc3)ccc2O1, C[C@@H]1CN([C@@H](C)CO)C(=O)c2cc(C#Cc3ccccc3)cnc2O[C@H]1CN(C)C(=O)c1ccccc1F, COc1cc(/C=C2\SC(=S)N(NC(=O)c3cccc(O)c3)C2=O)ccc1O, CCCNC(=O)N1C[C@H](O)COC[C@@H]2O[C@@H](CC(=O)NCCCN3CCOCC3)CC[C@H]21, COc1ccc(NC(=O)Nc2ccc3c(c2)CC(=O)N([C@@H](C)CO)C[C@@H](C)[C@H](CN(C)Cc2ccccc2)O3)cc1, CN(CC(=O)Nc1ccc(F)cc1)C(=O)CCc1nc2sc3c(c2c(=O)[nH]1)CCCC3
